TEAD-YAP block: TEAD-YAP interaction inhibition, primary screen, TEAD-YAP interaction inhibitor project, luminescence, HEK-TIYL cells; TEAD-Gal4/YAP UAS-luciferase luminescence; 1.4% of 640,000 active; inhibition, % at 9.12 µM; in the data active means inhibition above about 32%;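 further: 0% = median of test compound wells and 100% = reference inhibitor wells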
GPR151 ag: activators of human GPR151, primary screen, cell-based, PathHunter beta-arrestin, luminescence; G-protein coupled receptor 151 (Homo sapiens), Q8TDV0; 1% of 650,000 active; activation, % at 11.2 µM; PathHunter beta-arrestin GPR151 cells; in the data active means activation above about 4.9%;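 further: 0% = median of compound wells and 100% = cells with positive control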
MITF inh: MITF inhibitors, primary screen, biochemical, AlphaScreen, human. AlphaScreen MITF homodimerization, bead proximity signal. inhibition, % at 2.6 µM. Microphthalmia-associated transcription factor (Homo sapiens), O75030. 0.91% of 650,000 active; in the data active means inhibition above about 50%;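 further: 0% = vehicle wells with protein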
Target sequence (O75030 whole entry, looked up): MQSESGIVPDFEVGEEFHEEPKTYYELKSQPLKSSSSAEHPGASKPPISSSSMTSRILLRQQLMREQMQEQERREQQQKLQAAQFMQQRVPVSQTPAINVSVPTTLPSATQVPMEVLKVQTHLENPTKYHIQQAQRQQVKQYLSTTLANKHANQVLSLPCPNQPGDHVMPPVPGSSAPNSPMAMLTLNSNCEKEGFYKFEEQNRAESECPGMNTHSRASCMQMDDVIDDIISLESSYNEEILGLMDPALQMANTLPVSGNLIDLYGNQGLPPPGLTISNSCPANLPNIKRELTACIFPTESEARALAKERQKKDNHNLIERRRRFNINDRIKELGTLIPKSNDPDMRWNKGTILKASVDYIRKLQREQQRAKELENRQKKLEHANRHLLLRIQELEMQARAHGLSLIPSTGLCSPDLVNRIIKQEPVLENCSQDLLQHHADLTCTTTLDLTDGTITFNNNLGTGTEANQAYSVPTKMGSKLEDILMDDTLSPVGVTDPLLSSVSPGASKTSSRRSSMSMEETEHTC
FBW7 activator: FBW7 E3 ligase activators, primary screen, biochemical, AlphaScreen, human; normalized activity (activation), % at 26.1 µM; 0.13% of 650,000 active; AlphaScreen FBW7–phospho-cyclin E peptide binding, activator screen; F-box/WD repeat-containing protein 7 (Homo sapiens), Q969H0; in the data active means normalized activity above about 1.9%;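 further: purified mutant Fbw7 with reduced substrate affinity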
An asterisk follows results filed as active. An excerpt weighted towards active compounds, which were near 3.5% of everything screened.

SMILES | TEAD-YAP block | GPR151 ag | MITF inh | FBW7 activator
CC(=O)c1c(C)oc2ccc(N(C(C)=O)S(=O)(=O)c3cccc4cccnc34)cc12 | 52.4* | 0.7 | 6.2 | 0.0
Cc1ccc(S(=O)(=O)CCc2nnc(NC(=O)c3cc(C(C)(C)C)cc(C(C)(C)C)c3)s2)cc1C | -9.7 | -1.6 | 0.4 | -0.1
Cc1ccc(-n2c(-c3ccn[nH]3)n[nH]c2=S)cc1Br | -3.7 | -1.1 | -2.9 | 0.0
COc1ccc(-c2nc(C(N)=O)c3[nH]c(=O)n(-c4cccc(C)c4)c3n2)cc1 | 58.2* | -0.1 | 15.1 | 0.8
CCCCNc1ncnc2scc(-c3ccccc3)c12 | 56.2* | 3.2 | 19.1 | 0.8
O=C(Nc1ccc2sccc2c1)c1ccc2c(c1)OCO2 | 71.5* | -6.6 | -8.2 | -0.1
O=C(O)CN1S(=O)(=O)c2ccccc2S1(=O)=O | -3.0 | -0.4 | 3.9 | 0.2
O=C(NCCc1ccccc1)c1ccc(OC2CCN(C(=O)c3ccsc3)CC2)cc1 | 1.4 | -0.5 | 8.4 | -0.1
Cc1csc(NC(=O)CSc2ccc(-c3cccs3)nn2)n1 | -16.7 | -0.4 | -8.9 | -0.2
COc1ccc(-c2nc(C(N)=O)c3[nH]c(=O)n(-c4ccc(C)cc4)c3n2)cc1O | 67.2* | 0.3 | -6.4 | -0.3
Cc1csc(-c2cnc3ccc(NCc4ccccn4)nn23)c1 | 40.5* | 0.8 | 12.5 | -0.3
Cc1ccc(C(=O)COC(=O)CCCC(=O)Nc2cccc(Cl)c2)cc1[N+](=O)[O-] | -2.1 | -1.4 | -15.1 | -0.1
CCOC(=O)N1CCc2c(sc(NC(=O)/C=C/c3cccs3)c2C#N)C1 | 49.1* | 0.7 | -0.3 | -0.1
CC(=O)NC(c1ccc(F)cc1)c1ccc2cccnc2c1O (centres undefined) | 85.1* | -1.3 | 44.3 | -1.5
O=C(Nc1cccc(O)c1)c1cc(C2CC2)on1 | 83.8* | -5.0 | -4.0 | 0.1
COc1ccc(Cl)cc1C(=O)Nc1ccc2oc(-c3ccc(C(C)(C)C)cc3)nc2c1 | 38.0* | -0.2 | 8.1 | 0.5
Cn1cnc([N+](=O)[O-])c1Sc1nc2ccccc2[nH]1 | 56.2* | -0.7 | 0.6 | 0.5
c1ccc(CSc2nc3ccncc3[nH]2)cc1 | 56.7* | -2.0 | -11.4 | 0.2
CCOc1cc(C2C(C#N)=C(N)Oc3c2ccc2ccccc32)cc(Br)c1O (centres undefined) | 64.6* | 0.2 | 0.9 | 0.0
CCN(CC)C(=O)c1ccc2nc(NC(=O)c3ccc([N+](=O)[O-])cc3)sc2c1 | 83.6* | -0.3 | 11.5 | 0.5
O=C1C2C3C=CC(CC3)C2C(=O)N1c1ccc(-c2ccccc2)cc1 (centres undefined) | -25.1 | 1.9 | -5.6 | 0.1
N#Cc1cc([N+](=O)[O-])ccc1NCc1ccco1 | -4.0 | -1.8 | 0.2 | 0.0
O=C(NC(c1ccc(Cl)cc1)c1ccc2cccnc2c1O)c1ccccc1 (centres undefined) | 74.7* | -0.1 | 16.6 | -1.3
O=C(CSc1nnc(-c2ccco2)c(-c2ccco2)n1)Nc1ccc(C(=O)O)cc1 | 1.1 | 0.4 | 73.5* | -0.5
O=C(Nc1cc(Cl)ccc1Cl)c1cc(Br)cc(Br)c1O | 34.0* | 0.0 | -15.5 | 0.0
SMILES | TEAD-YAP block | GPR151 ag | MITF inh | FBW7 activator
NC(=O)C1CCN(S(=O)(=O)c2ccc(Cl)cc2C(F)(F)F)CC1 | -8.8 | 1.8 | -2.6 | -0.1
Cc1cccc(C(=O)Nc2sccc2C#N)c1 | -21.8 | -0.8 | -10.5 | 0.1
COc1ccc(C2CC(=O)C3=C(C2)NC(C)=C(C(=O)OC(C)C)C3c2cccc(C)c2)cc1OC (centres undefined) | 52.2* | -1.2 | 3.7 | 0.2
COc1ccc(C(=O)c2cc([N+](=O)[O-])ccc2N2CCN(C)CC2)cc1 | 49.1* | -0.6 | 15.1 | 1.0
O=C1CSC(c2cccc(C(F)(F)F)c2)N1c1cc(Cl)cc(Cl)c1 (centres undefined) | 8.2 | -1.2 | -4.1 | 0.2
CC(C)n1cnc2c(NCCO)nc(N3CCCC3CO)nc21 (centres undefined) | 17.3 | -1.0 | 0.0 | 0.0
CC1CC(=O)N(CC(=O)Nc2ccccc2)c2ccccc2S1 (centres undefined) | 5.0 | -0.1 | -5.8 | 0.0
O=C(CCc1ccccc1)NCC(=O)N/N=C/c1ccccc1 | 4.7 | 0.1 | 11.4 | 0.1
CC(=O)N1CCSc2cc(S(=O)(=O)NCCCc3ccccc3)ccc21 | 34.8* | 1.8 | 8.8 | 0.5
CCN(CC)C(=O)c1ccc2nc(NC(=O)c3ccc(N)cc3)sc2c1 | 79.9* | -1.3 | 8.9 | 0.4
O=C1c2cc(Br)c([N+](=O)[O-])cc2C(=O)N1c1ccccc1 | 2.6 | 1.4 | 12.7 | 0.3
COc1ccc(-c2csc(Nc3ccccc3OC)n2)c(OC)c1 | -3.3 | -1.1 | -5.5 | -0.1
CC(=O)c1ccccc1-c1ccc2c(-c3ccc(N4CCNCC4)cc3)[nH]nc2n1 | 4.6 | 1.0 | 3.0 | 0.3
O=C1/C(=C/c2cc([N+](=O)[O-])ccc2O)NC(=S)N1c1ccccc1 | 1.0 | 0.3 | 1.1 | 0.0
Cc1ccc(CNC(=O)C2CCN(C(=O)c3ccc(C)cc3)CC2)cc1 | 3.0 | -0.7 | 2.7 | -0.2
COc1ccc(C(=O)Nc2ccc(-c3csc(C)n3)cc2)c(OC)c1 | -31.1 | -1.4 | -10.3 | -0.1
CCC(=O)Nc1nc(C)c(-c2csc(Nc3ccc(NC(C)=O)cc3)n2)s1 | 43.8* | -1.5 | 13.5 | -0.1
CCCc1ccc(Oc2c(C(F)(F)F)oc3cc(O)ccc3c2=O)cc1 | 65.1* | -0.7 | 9.0 | 1.2
COc1ccc(NC(=O)c2ccc3c(c2)OCCO3)cc1 | 74.7* | -5.0 | -2.7 | -0.3
COC(=O)CCC(=O)NNC(=O)CCC(=O)Nc1ccc(C)cc1C | 2.4 | 0.9 | -1.5 | 0.2
Oc1cccc2ccc(/C=C/c3ccc(Cl)cc3)nc12 | 46.2* | -2.1 | 4.6 | 0.1
CCOC(=O)CS(=O)(=O)c1ccc(C(=O)N2CCN(c3cccc(C)c3)C(C)C2)cc1[N+](=O)[O-] (centres undefined) | 52.2* | -0.1 | -6.5 | -0.2
COc1ccc([N+](=O)[O-])cc1N1C(=O)C2C(C1=O)C1C=CC2C12CC2 (centres undefined) | -9.1 | 1.5 | -0.1 | 0.0
Cc1nc(C)n(-c2ccc(Nc3cc(-c4nn(-c5nccs5)cc4-c4ccccc4)ccn3)cc2)n1 | 10.7 | -0.3 | 2.8 | 0.0
Cc1ccnc(NC(c2ccncc2)c2ccc3ccc(C)nc3c2O)c1 (centres undefined) | 39.5* | 1.0 | 3.6 | -0.2
SMILES | TEAD-YAP block | GPR151 ag | MITF inh | FBW7 activator
COCCNC(=O)c1cn(C2CCCCC2)c(=O)c2c1c1ccccc1n2C | 11.1 | -0.9 | 9.3 | 0.1
CN1/C(=C2/SC(=Nc3ccc(C4CCCCC4)cc3)N(c3ccccc3)C2=O)Sc2ccccc21 | 4.6 | 0.4 | -1.4 | 0.1
Cc1cc(-c2ccc(S(=O)(=O)N3CCc4ccccc43)cc2)on1 | 58.1* | -0.8 | 14.7 | 0.1
CCCOc1ccc2ccccc2c1/C=C1\SC(N)=NC1=O | 52.1* | 0.0 | 4.8 | -0.1
CN1CCN(c2ccc(-c3cccc(Cl)c3)cn2)CC1 | 54.3* | -4.6 | 7.7 | 0.5
Cc1ccc(/C=C2\N=C(c3ccc(C)c([N+](=O)[O-])c3)OC2=O)cc1 | 2.2 | 0.3 | -3.1 | 0.0
Cc1ccc(Nc2nc(Cl)nc(Nc3ccc(C)cc3C)n2)c(C)c1 | -1.2 | -0.1 | 5.0 | 0.0
Brc1c(-c2cccs2)nc2ccccn12 | -36.6 | -3.3 | 17.6 | 0.6
COc1cc(Br)c(Nc2nc(-c3sc(NC(=O)c4ccccc4)nc3C)cs2)c(Br)c1 | 42.0* | -5.0 | 1.8 | 0.0
Cc1nc(SCC(N)=O)c2c3c(sc2n1)CC(C)CC3 (centres undefined) | -1.5 | -0.2 | -8.4 | 0.1

Screening data (PubChem BioAssay)
